Source: PubChem BioAssay AID1259309 (ICCB-Longwood Screening Facility, Harvard Medical School, 2017)
“And” between values parts separate entries of the source, which are not always exact repeats. Equal entries are not always repeated. Hit rate of the full screen: of about 330,000 compounds, about 1,800 (0.55%) were called active. Many of the other results were omitted from the sample, so actives are more common in it than they were. Values without a mark were called inactive. No stated cut-off is given here; in the data, active means growth inhibition above about 68%; inactive means the rest.

Assay: growth inhibition of ugtP-null S. aureus, primary screen, RN4220 ugtP deletion, OD600 (AID 1259309);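 further: plate controls were untreated wells for no effect and antibiotic for full effect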
Settings: 16 h, stronger effect = higher value
With `O=C(CNc1ccc2ccccc2c1)NN=Cc1ccc(C(=O)O)cc1` the growth inhibition was 1.63%.
With `CC(C)CNC(=S)NC(=O)c1ccc(Cl)cc1` the growth inhibition was 91.1% (active).
Work on `Cc1ccc(-c2csc(N3CCCC3C(=O)NCCn3c(-c4ccncc4)nc4ccccc43)n2)cc1` (configuration not stated) yielded a growth inhibition of 12.4%.
Work on `CC(=O)CC1c2cc(C(F)(F)F)ccc2S(=O)(=O)N1C1CCCC1` (configuration not stated) yielded a growth inhibition of -1.55%.
For `Cc1cc(SCC(=O)NN=Cc2ccc(O)c(O)c2)nc2ccccc12`, the growth inhibition was -2.24%.
`COc1cc(C=Nn2c(C)nc3ccccc3c2=O)ccc1O` showed a growth inhibition of 2.48%.
Work on `Cc1nc2cc(NC(=O)Nc3cccc(F)c3)ccc2n1C` yielded a growth inhibition of -1.04%.
`COc1ccc(CS(=O)/C(Cl)=C(/Cl)C(=O)Nc2ccc(OC)nc2)cc1` (configuration not stated) showed a growth inhibition of 15.9%.
Compound `COC(=O)c1ccc(SCc2ccccc2)nc1` has a growth inhibition of 3.84%.
With `CC(=NNC(=O)c1c(-c2ccccc2Cl)noc1C)c1cccc(NC(=O)C(C)C)c1` the growth inhibition was -1.85%.
In the case of `Cc1nnsc1C(=O)NN=Cc1ccccc1Cl`, the growth inhibition is reported as 0.586%.
`Cc1ccccc1C=Nn1c(C2CCCCC2)n[nH]c1=S` showed a growth inhibition of -0.971%.
With `CC(C)(C=NO)/[N+]([O-])=C/c1ccco1` the growth inhibition was 3.75%.
With `CC(=NNC(=O)c1ccc(F)cc1)c1ccccn1` the growth inhibition was -8.87%.
For `Oc1ccc(C2Nc3cccc4cccc(c34)N2)cc1`, the growth inhibition was 96.6% (active).
With `O=C(O)C(c1ccccc1)N1C(=O)/C(=C\c2ccc(-c3cccc(Cl)c3)o2)SC1=S` (configuration not stated) the growth inhibition was 95.7% (active).
`Cc1cccc(CCN2C(Nc3ccccc3)=NCC2CC(C)C)c1` (configuration not stated) showed a growth inhibition of 2.11%.
Work on `Fc1ccc(-c2ccc(C=Nn3cnnc3)o2)cc1` yielded a growth inhibition of 3.75%.
With `N#Cc1ccc(CSc2ncccn2)cc1` the growth inhibition was 7.1%.
Compound `COc1cccc(C=NNC(=O)CSCC(=O)Nc2ccccc2)c1O` has a growth inhibition of -4.58%.
With `O=C(CSc1nc2ccccc2c(=O)n1-c1ccc(F)cc1)NC1CC1` the growth inhibition was 2.6%.
For `CCCCCn1c(=O)c(C(=O)NCc2ccccn2)c(O)c2ccccc21`, the growth inhibition was 10.1%.
With `O=C(Nc1ccccc1)c1nnsc1S(=O)(=O)c1ccc(Cl)cc1` the growth inhibition was 100% (active).
In the case of `CCN1/C(=C/c2ccc3ccc(C)cc3[n+]2CC)Sc2ccccc21`, the growth inhibition is reported as 100% (active).
Compound `CC(=NNc1ccc(S(=O)(=O)N2CCCCC2)cn1)c1ccc(O)cc1` has a growth inhibition of -0.0996%.
With `Cn1cccc1CC(=O)NN=Cc1ccco1` the growth inhibition was -0.545%.
Work on `CCC1=C(OC(=O)N(CC)CC)N2C(=O)OC(=NCC3CC3)[C@]2(Cc2ccccc2)C2C1=CCC1C(=O)N(CC(=O)OC)C(=O)C12` (some centres not stated) yielded a growth inhibition of 5.55%.
For `O=C(O)C1=CC(c2ccc3c(c2)OCO3)CC(OCc2ccc(CO)cc2)O1` (configuration not stated), the growth inhibition was -2.53% and -0.0237%.
With `N#CC1=C(SCc2ccc(C#N)cc2)N=C(N)C(c2nc(-c3ccccc3)cs2)C12CCCCC2` (configuration not stated) the growth inhibition was 92.2% (active).
In the case of `COCc1cc(C)nc(OCC(=O)NN=Cc2ccc(C)cc2)c1C#N`, the growth inhibition is reported as 3.45%.
In the case of `CC(C)=CCCC1(C)C=Cc2c(ccc3c2[nH]c2cc(O)c(C)cc23)O1` (configuration not stated), the growth inhibition is reported as 95.6% (active).
Compound `COc1ccc(C=NNc2nn3cnnc3c3ccccc23)cc1` has a growth inhibition of 12.2%.
In the case of `Cc1ccc(C=NNC(=O)CSc2nc3ccccc3c(=O)n2-c2ccccc2)s1`, the growth inhibition is reported as -33.9%.
Compound `COC(=O)NN=Cc1cc(Br)ccc1OCc1ccccc1` has a growth inhibition of 20.2%.
In the case of `CC(C)NC(=O)N(C)CC1Oc2ccc(NC(=O)Nc3ccc(C(F)(F)F)cc3)cc2CC(=O)N(C(C)CO)CC1C` (configuration not stated), the growth inhibition is reported as -1.09%.
With `O=c1c2nnn(-c3ccccc3)c2ncn1CC=Cc1ccccc1` the growth inhibition was 12.1%.
For `O=C(CCl)N(Cc1cccc([N+](=O)[O-])c1)c1cccc(Cl)c1`, the growth inhibition was 97.8% (active).
`S=C(NCCN1CCOCC1)NN=Cc1ccccc1` showed a growth inhibition of -0.962%.
For `CCCCCCCCCCCCN1CC(=CC(=O)OCC)c2cc(C(F)(F)F)ccc2S1(=O)=O`, the growth inhibition was 2.79%.
For `COc1cccc(-c2cnc(OC(C)(C)C)nc2OC(C)(C)C)c1`, the growth inhibition was 99.2% (active).
With `Oc1ccc(CC2CNC(=S)N2CCc2cc(C(F)(F)F)cc(C(F)(F)F)c2)cc1` (configuration not stated) the growth inhibition was 10.9% and 22.1%.
`Cc1ccc(N2C(=O)C3N=NN(CC(=O)N4N=C(c5cccc6ccccc56)CC4c4ccccc4)C3C2=O)cc1` (configuration not stated) showed a growth inhibition of -14.5%.
In the case of `OCc1nc(CO)n(Cc2ccccc2)n1`, the growth inhibition is reported as 13.4%.
Compound `Cc1ccc2nc(NN=Cc3ccccc3C#N)nc(-c3ccccc3)c2c1` has a growth inhibition of 11.2%.
Compound `CN(Cc1c(C(=O)NN=Cc2cccc(F)c2)nnn1-c1nonc1N)c1ccccc1` has a growth inhibition of 0.685%.
For `CC(Oc1ccc2ccccc2c1)C(=O)NNC(=S)NC(=O)c1ccco1` (configuration not stated), the growth inhibition was 91.7% (active).
In the case of `O=C1C2N=NN(CC(=O)N3N=C(c4cccc5ccccc45)CC3c3ccccc3)C2C(=O)N1c1ccccc1` (configuration not stated), the growth inhibition is reported as -9.34%.
Compound `CCOc1ccccc1C=NNC(=O)c1nnn(-c2nonc2N)c1CN1CCCCCC1` has a growth inhibition of 2.59%.
Work on `Cc1ccc(SC(=NS(=O)(=O)c2ccc(Cl)cc2)c2ccccc2)cc1` yielded a growth inhibition of 60.7%.
With `COc1cccc(C=NNc2ncnc(N)c2[N+](=O)[O-])c1OC` the growth inhibition was -0.174%.
`O=C(OCC(=O)c1c[nH]c2ccccc12)c1cccc(O)c1` showed a growth inhibition of -15.2%.
In the case of `COC(=O)C1=C(C(=O)OC)C2N(C)c3ccccc3[C@@]23CC(C(=O)OC)N(C(C)=O)C3=N1` (some centres not stated), the growth inhibition is reported as 3.76%.
`C[C@]12CCC3c4ccc(O)cc4CCC3C1CCC2OC(=O)CCC(=O)O` (some centres not stated) showed a growth inhibition of 1.18%.
`OCCN(Cc1ccccc1)Cc1ccc(Cl)cc1` gave a growth inhibition of -6.5%.
For `COc1cc(NS(=O)(=O)c2ccc(NC(=O)c3ccc([N+](=O)[O-])cc3)cc2)ncn1`, the growth inhibition was 2.78%.
With `NC(=O)CC1NC(=O)C(CCC(=O)O)NC(=O)c2cc([N+](=O)[O-])cc(I)c2NCCCC(C(N)=O)NC1=O` (configuration not stated) the growth inhibition was 5.02%.
`O=C(CN1CCCCCC1)Nc1ccc(Br)cc1Br` showed a growth inhibition of 4.57%.
With `Nc1nonc1C(=O)NN=Cc1ccc([N+](=O)[O-])o1` the growth inhibition was 70.5%.
Compound `Cc1ccc(-c2nnnn2C2CC(=NNC(N)=S)C3OCC2O3)cc1` (configuration not stated) has a growth inhibition of 3.57%.
In the case of `O=C(Nc1nnc(-c2ccc(Cl)cc2)o1)c1ccccc1Br`, the growth inhibition is reported as 97.7% (active).
With `C=C(C)C(=O)Nc1cccc(C2=NOC3(C2)CC(C(N)=O)N(C(=O)c2ccccc2)C3)c1` (configuration not stated) the growth inhibition was 0.731%.
In the case of `Cc1nc2c(-c3ccccc3)c(C)[nH]n2c(=O)c1Cl`, the growth inhibition is reported as 3.35%.
